Screening results (PubChem)
NPSR antag: blocks cAMP signaling of the human neuropeptide S receptor | CHO-NPSR cells, cAMP TR-FRET, antagonist mode | Potency, µM (top dose mostly 38.3 µM), usual class: inhibitors | 220,000 tested, 1% active | AID 1461; active = well fitted curve in the direction sought with a large enough effect; inconclusive = small, poorly fitted or top-dose-only effect, or another doubt; inactive = no such curve, though single readings can be large; an effect the other way counts as inactive or inconclusive; also: nearly all actives have a fitted effect of over 50% in size
Target sequence (Q6W5P4 whole entry, looked up): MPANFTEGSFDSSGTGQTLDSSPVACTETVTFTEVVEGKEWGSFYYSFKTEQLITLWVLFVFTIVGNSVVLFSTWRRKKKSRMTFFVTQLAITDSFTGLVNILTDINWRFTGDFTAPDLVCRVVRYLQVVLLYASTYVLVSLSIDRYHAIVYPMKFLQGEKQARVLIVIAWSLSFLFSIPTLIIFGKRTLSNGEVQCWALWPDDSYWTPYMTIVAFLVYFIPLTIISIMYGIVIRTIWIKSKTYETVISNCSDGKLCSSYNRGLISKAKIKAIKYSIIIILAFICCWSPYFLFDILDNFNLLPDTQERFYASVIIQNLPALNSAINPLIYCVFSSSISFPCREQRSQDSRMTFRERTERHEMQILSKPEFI
GoLoco inh red: blocks human Gai1 binding to RGS12 GoLoco peptide, red readout; P63096; Gai1:RGS12 GoLoco peptide FP, rhodamine, 10 min; Potency, µM (titrated, usually from 61.6 µM), usual class: inhibitors; 230,000 tested, 0.44% active; AID 880; active = well fitted inhibition curve with a large enough effect, not every such curve was filed as active; inactive = no such curve, though single readings can be large or run the other way; also: nearly all actives have a fitted effect of over 30% in size
KDM4E inh: JMJD2E (human) inhibition. B2RXH2. JMJD2E catalytic domain, FDH-coupled NADH fluorescence (FDH is formaldehyde dehydrogenase). Potency, µM (titrated, usually from 57.1 µM), hits mostly inhibitors. 230,000 tested, 1.6% active; also: nearly all actives have a fitted effect of over 50% in size
Target sequence (B2RXH2 1-337 limits assumed): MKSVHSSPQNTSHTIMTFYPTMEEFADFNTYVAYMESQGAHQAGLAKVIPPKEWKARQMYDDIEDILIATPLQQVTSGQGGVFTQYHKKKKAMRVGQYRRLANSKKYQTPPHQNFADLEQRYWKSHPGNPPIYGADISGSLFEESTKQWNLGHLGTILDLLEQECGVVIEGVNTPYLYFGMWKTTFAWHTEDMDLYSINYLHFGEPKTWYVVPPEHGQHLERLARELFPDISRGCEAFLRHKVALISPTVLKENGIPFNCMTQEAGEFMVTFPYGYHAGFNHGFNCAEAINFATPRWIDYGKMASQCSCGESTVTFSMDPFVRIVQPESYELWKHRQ
FBPA coupling cs: inhibits coupling enzyme system, counter-screen for aldolase hits | 290,000 tested, 0.67% active | coupling enzyme system counterscreen, AmpLite Red fluorescence | activity change, negative = inhibition, % at 58.2 µM, hits read low; in the data active = activity change below about -30%
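Fluorescence at 525 nm excitation and 598 nm emission measured inhibition of the coupled detection system without aldolase. Compounds (at 57.5 uM final) were preincubated 10 min at room temperature with coupling enzyme reagent before a 20 min substrate/AmpLite Red step.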
Sfp inh: blocks B. subtilis Sfp PPTase activity. Biochemical Sfp PPTase activity, qHTS. Potency, µM, actives largely listed as inhibitors. 310,000 tested, 3.5% active. AID 1490. Q9F4F7; active = well fitted curve in the direction sought with a large enough effect; inconclusive = small, poorly fitted or top-dose-only effect, or another doubt; inactive = no such curve, though single readings can be large; an effect the other way counts as inactive or inconclusive;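 also: the enzyme is Sfp with the accession as filed and its product quenches rhodamine fluorescence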
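Compounds were incubated with enzyme (final 15 nM) for 15 min at room temperature before substrate addition started the reaction. Fluorescence at 525 nm excitation, 598 nm emission was recorded immediately and after 30 minutes.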
ALDH1A1 inh: blocks purified human ALDH1A1 activity | P00352 | Purified ALDH1A1, NADH fluorescence, propionaldehyde substrate | Potency, µM (top dose mostly 75.3 µM), most hits filed as inhibitors | 220,000 tested, 7.3% active | AID 1030
Of the large screens only hits and unclear results are named; the others gave an inactive call; ! = not confirmed by another sample. Only some compounds are listed: those with a hit (about 8.5% of all), similar ones and a draw of the others. Unless noted, calls follow the shape of the dose curve; as a rule, active = well fitted inhibition curve with a large enough effect (not every such curve was filed as active); inconclusive = small, poorly fitted or top-dose-only effect, or another doubt; inactive = no such curve, though single readings can be large or run the other way.

CCCNc1c(F)c(F)c2c(C)c3ccccc3nc2c1F	GoLoco inh red 28µM, ALDH1A1 inh inconclusive
COc1ccc(S(=O)(=O)N2CCCCCC2)cc1	none
CCN(Cc1ccncc1)Cc1ccc(Br)cc1	none (no result: NPSR antag, GoLoco inh red, KDM4E inh, ALDH1A1 inh)
Cc1ccc(N(C(=O)CNC(=O)c2ccco2)C(C(=O)NC2CCCC2)c2cccnc2)cc1F (stereo not given)	none (no result: NPSR antag, GoLoco inh red, KDM4E inh, ALDH1A1 inh)
Cc1cnc(NC(=O)CSc2ccccc2)s1	none
C/C(=N\NC(=O)COc1ccc(C(C)(C)C)cc1)c1cc2ccccc2o1	none
COc1ccc2cc(CN(CC3COCCO3)S(=O)(=O)c3ccc(Cl)cc3)c(=O)[nH]c2c1 (stereo not given)	NPSR antag inconclusive, KDM4E inh inconclusive, ALDH1A1 inh inconclusive
COc1ccc(-n2c(Cc3ccccc3)nnc2SCC(=O)N2CCCc3ccccc32)cc1	ALDH1A1 inh 11µM
CCOC(=O)[C@@H]1[C@H]2COc3ccc(Br)cc3[C@@H]2N2C(=O)N(c3ccc(C(F)(F)F)cc3)C(=O)[C@@]12C	none (no result: NPSR antag, GoLoco inh red, KDM4E inh, ALDH1A1 inh)
CN(C)c1ccc(C=NCC2COc3ccccc3O2)cc1 (stereo not given)	ALDH1A1 inh 0.562µM
N#CC1=C(SCC(=O)NC2CC2)NC(=O)C(C#N)C12CCCCC2 (stereo not given)	ALDH1A1 inh 12.6µM
COc1cccc(CC2CC(=O)N(c3ccc4c(C)cc(=O)oc4c3)C2=O)c1 (stereo not given)	ALDH1A1 inh 1.4µM
CCN(CC)CCN(C(=O)c1cc2ccccc2cc1OC)c1nc2ccc(OC)cc2s1	Sfp inh 50µM (no result: NPSR antag, GoLoco inh red, KDM4E inh, ALDH1A1 inh)
CCOC(=O)N1CCC(NC(=O)C2CCCN(C(=O)c3cc4sccc4n3C)C2)CC1 (stereo not given)	ALDH1A1 inh inconclusive
CC(=O)c1cccc(CN2CCN(CC(C)C)C(CCO)C2)c1 (stereo not given)	none
O=C(Nc1nnc(Cc2ccccc2)s1)C1CCN(C(=O)c2ccco2)CC1	Sfp inh 50.1µM (no result: NPSR antag, GoLoco inh red, KDM4E inh, ALDH1A1 inh)
Cc1ccc(Nc2cc(C)c3c(O)cccc3n2)cc1C	KDM4E inh inconclusive, FBPA coupling cs -37, Sfp inh 50µM (no result: ALDH1A1 inh)
O=[N+]([O-])c1cccc2c[nH]nc12	KDM4E inh 35µM (no result: NPSR antag)
NS(=O)(=O)c1ccc(NC(=S)NC2CCCCC2)cc1	Sfp inh 7.94µM
COC(=O)c1cccc(C#CC(NP(=O)(c2ccccc2)c2ccccc2)c2ccccc2)c1 (stereo not given)	ALDH1A1 inh 13µM
Cc1ccc(-n2c(Cc3noc4ccccc34)n[nH]c2=S)cc1	ALDH1A1 inh 14.1µM
Cc1ccc(S(=O)(=O)Nc2ccc(S(=O)(=O)Nc3ncccn3)cc2)cc1	ALDH1A1 inh inconclusive
Cc1cc2ncn(-c3ncccc3[N+](=O)[O-])c2cc1C	Sfp inh 39.8µM (no result: NPSR antag, GoLoco inh red, KDM4E inh, ALDH1A1 inh)
CC1Cc2cc(S(=O)(=O)CCC(=O)NCc3ccco3)ccc2N1C(=O)C1CC1 (stereo not given)	none (no result: NPSR antag, GoLoco inh red, KDM4E inh, ALDH1A1 inh)
OC(COc1ccc(Cl)c2ccccc12)CN1CCN(c2ccccn2)CC1 (stereo not given)	KDM4E inh inconclusive, Sfp inh 79µM, ALDH1A1 inh inconclusive
Cc1cccc(NCc2ccc(O)c3ncccc23)c1C	ALDH1A1 inh 10µM
COc1cc(OC)cc(C(=O)N[C@H](C(=O)OCC(=O)Nc2ccc(C(C)C)cc2)C(C)C)c1	NPSR antag inconclusive, ALDH1A1 inh inconclusive (no result: GoLoco inh red)
CC(=O)OC[C@@H]1O[C@@H](O/N=C2/C[C@@H](O)[C@@H](O)[C@@H]3[C@@H]4C(=O)N(c5cccc(Oc6ccccc6)c5)C(=O)[C@H]4CC[C@H]23)[C@H](OC(C)=O)[C@H](OC(C)=O)[C@@H]1OC(C)=O	none (no result: NPSR antag, GoLoco inh red, KDM4E inh)
Cc1c(NC(=O)Nc2cccc(Cl)c2Cl)c(=O)n(-c2ccccc2)n1C	none (no result: NPSR antag, GoLoco inh red, KDM4E inh, ALDH1A1 inh)
CCNC(=S)/N=C(/Nc1ccccc1)Nc1nc(C)cc(C)n1	Sfp inh 4.5µM (no result: ALDH1A1 inh)
Cc1nc2ncccn2c1-c1csc(Nc2ccccc2)n1	KDM4E inh inconclusive, Sfp inh 56µM
Cc1cc(NC(=O)CSCC(=O)N(c2cccc(Cl)c2)C(C(=O)NC2CCCCC2)c2ccc(O)c(O)c2)no1 (stereo not given)	KDM4E inh 10µM
Cn1ncc(Cl)c1C(=O)NCC1CCCO1 (stereo not given)	none (no result: NPSR antag, GoLoco inh red, KDM4E inh, FBPA coupling cs, ALDH1A1 inh)
COc1cc(/C=C2\SC(=S)N(Nc3ccccc3)C2=O)ccc1O	Sfp inh inconclusive, ALDH1A1 inh 10µM
COc1ccc2c(c1)CCc1sc(NC(=O)c3ccco3)nc1-2	KDM4E inh inconclusive, Sfp inh inconclusive, ALDH1A1 inh 22µM
COC(=O)CCC(=O)OC1(C)C(=O)C2=CN(CCc3c[nH]c4ccccc34)C(c3ccc(OC)cc3)=CC2=C(Br)C1=O (stereo not given)	none (no result: NPSR antag)
Nc1nonc1C(=O)N/N=C/c1cc2c(cc1Br)OCO2	none (no result: NPSR antag, GoLoco inh red, KDM4E inh, FBPA coupling cs, ALDH1A1 inh)
CCOc1ccccc1N(C)S(=O)(=O)c1ccc2c(c1)CC(C)N2C(=O)C1CC1 (stereo not given)	none (no result: NPSR antag, GoLoco inh red, KDM4E inh, ALDH1A1 inh)
Cc1c(Cl)c([N+](=O)[O-])nn1CCCC(=O)Nc1sc2c(c1C#N)CCC2	Sfp inh inconclusive, ALDH1A1 inh 13µM
O=C(Nc1ccc2c(c1)OCO2)O[C@@H]1C[C@H]2CCC(=O)N3CC[C@@H](C1)[C@@H]23	none (no result: NPSR antag, GoLoco inh red, KDM4E inh, ALDH1A1 inh)
Cc1ccccc1-c1noc(-c2ccccc2C(=O)NCc2ccco2)n1	Sfp inh 44.7µM, ALDH1A1 inh 14.1µM
CC(=O)OCC1=C(C(=O)O)N2C(=O)C(NC(=O)CCn3nc(C(F)(F)F)c(Br)c3C3CC3)C2SC1 (stereo not given)	ALDH1A1 inh inconclusive
CN(C)C(CNC(=O)c1cc(S(=O)(=O)N(C)c2ccccc2)ccc1Cl)c1cccs1 (stereo not given)	none
CC(=O)OC1OCCOC1NC(=S)Nc1cccc(C(F)(F)F)c1 (stereo not given)	none
COc1ccc2c(c1)Cc1sc(NC(=O)c3ccco3)nc1-2	ALDH1A1 inh inconclusive (no result: FBPA coupling cs)
COc1ccc(CNC(=O)c2cc(-c3cccs3)on2)cc1	none
COc1ccccc1C(=O)NC(=S)Nc1ccc(N2CCOCC2)c(Cl)c1	Sfp inh 32µM, ALDH1A1 inh 11µM
Cc1n[nH]c(C)c1CCC(=O)N/N=C/C=C/c1ccccc1	none
CCNc1ncc2nc(CCc3ccccc3)c(=O)n(C3CC3)c2n1	ALDH1A1 inh inconclusive (no result: NPSR antag, KDM4E inh)
COc1ccccc1NS(=O)(=O)c1cccc(C(=O)NN=C2CCCC2)c1	KDM4E inh inconclusive, ALDH1A1 inh 13µM
O=C(/C=C/c1ccc(O)c(O)c1)c1ccccc1O	NPSR antag inconclusive, KDM4E inh 25µM (no result: ALDH1A1 inh)
CCn1c(NC(=O)/C=C/c2ccc(F)cc2)nc2ccccc21	none (no result: NPSR antag, GoLoco inh red, KDM4E inh, ALDH1A1 inh)
O=C1CC(=O)N(Cc2ccco2)C(=O)N1	Sfp inh 50.1µM
Cc1cc(C)n(-c2nnc(C)n2/N=C/c2cc(Br)ccc2OCc2ccccc2)n1	NPSR antag inconclusive, Sfp inh 28µM
O=C(Nc1ccc(Oc2ccccc2)cc1)C1CCN(c2c3c(nc4ncnn24)CCC3)CC1	NPSR antag 13µM, ALDH1A1 inh inconclusive
Cc1cc(SCNC(=O)c2ccccc2)nc(C(C)C)n1	Sfp inh inconclusive, ALDH1A1 inh inconclusive
Cc1c(Cl)cccc1Nc1ccccc1C(=O)O	GoLoco inh red 28µM!
